BAZ2B block: inhibitors of human BAZ2B bromodomain; Q9UIF8; AlphaScreen BAZ2B-H3K14Ac peptide displacement; Potency, µM (titrated, usually from 114 µM), for the others: top-dose activity change, negative = inhibition, hits mostly inhibitors; 360,000 compounds, 4.4% hits; AID 504333; further: potency means the concentration at half of the fitted maximal effect; on the % scale 0 is the no-effect control and ±100 the full control effect; nearly all actives have a fitted effect of over 60% in size
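Compounds, titrated to a top concentration of 110 uM, were incubated 30 min at room temperature with preformed BAZ2B/acetyl-K14 H3 peptide complex (50 nM each). Proximity signal was measured by AlphaScreen after 20 min with beads.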
HP1b binding inh: inhibitors of HP1-beta chromodomain binding to methylated histone tails | Potency, µM (series often up to 114 µM), without a hit: at the highest dose activity change, negative = inhibition, hits mostly inhibitors | 390,000 compounds, 0.56% hits | P83916 | AlphaScreen HP1-beta / biotin-H3K9me3 peptide binding; further: potency means the concentration at half of the fitted maximal effect; nearly all actives have a fitted effect of over 70% in size
Target sequence (P83916 whole entry, looked up): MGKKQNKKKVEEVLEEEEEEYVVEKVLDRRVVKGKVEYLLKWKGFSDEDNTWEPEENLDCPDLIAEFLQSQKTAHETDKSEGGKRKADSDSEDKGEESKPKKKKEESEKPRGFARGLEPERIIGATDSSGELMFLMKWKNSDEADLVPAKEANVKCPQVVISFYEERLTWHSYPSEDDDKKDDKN
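AlphaScreen: HP1-beta (50 nM) preformed 30 min with biotin-H3(1-18)K9me3 peptide (50 nM) in PBS pH 7.4, 0.01% Tween-20. Compound added for 30 min at RT, then streptavidin donor/nickel chelate acceptor beads (10 ug/mL) for 30 min.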
JMJD2A Tudor: blocks the human JMJD2A Tudor domain; O75164; AlphaScreen JMJD2A-Tudor / H3K4me3 peptide binding; Potency, µM (titrated, usually from 114 µM), inactives show at the top dose activity change, negative = inhibition, most hits filed as inhibitors; 390,000 compounds, 4.4% hits; AID 504339; further: potency means the concentration at half of the fitted maximal effect; on the % scale 0 is the no-effect control and ±100 the full control effect; nearly all actives have a fitted effect of over 50% in size
PI5P4K alpha inh: inhibitors of human PI5P4K alpha; PI5P4Kalpha enzyme, ADP-Glo luminescence, 60 min; active compounds read low; max response, %; 330,000 compounds, 1.2% hits; active means max response of -50% or lower; inconclusive means between -30% and -50%; inactive means -30% or higher; further: value at the top dose of about 77 µM; on the % scale 0 is the no-effect control and ±100 the full control effect
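Compounds were pin-transferred onto PI5P4Kalpha and substrate in HEPES pH 7.4 buffer with EGTA, CHAPS and 5% DMSO. ATP (5 microM final) started the reaction, which ran 60 minutes at room temperature before ADP-Glo detection.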
G9a inh: G9a (human) methyltransferase inhibition; 350,000 compounds, 8.8% hits; Potency, µM (top dose mostly 102 µM), without a hit: top-dose activity, negative = inhibition, actives largely listed as inhibitors; AID 504332; Q96KQ7; G9a H3K9 monomethylation, AlphaScreen, 2 h; further: potency means the concentration at half of the fitted maximal effect; on the % scale 0 is the no-effect control and ±100 the full control effect; nearly all actives have a fitted effect of over 75% in size
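Readings reflect AlphaScreen signal from monomethyl-H3K9 antibody detection. HMT at 20 nM; substrate b-H3K9 500 nM; cofactor SAM 20 uM; 2 h RT reaction; compounds tested as titrations in qHTS with 15 min preincubation.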
PLK1 PBD block: PLK1 (human) polo-box domain binding inhibition | P53350 | Plk1 PBD binding of FITC phosphopeptide, fluorescence polarization | Potency, µM, inactives show max response, negative = inhibition, most hits filed as inhibitors | 360,000 compounds, 2.8% hits | AID 720504; further: potency means the concentration at half of the fitted maximal effect; series mostly up to about 57 µM; on the % scale 0 is the no-effect control and ±100 the full control effect; nearly all actives have a fitted effect of over 65% in size
Target sequence (P53350 whole entry, looked up, the tested form may be a part): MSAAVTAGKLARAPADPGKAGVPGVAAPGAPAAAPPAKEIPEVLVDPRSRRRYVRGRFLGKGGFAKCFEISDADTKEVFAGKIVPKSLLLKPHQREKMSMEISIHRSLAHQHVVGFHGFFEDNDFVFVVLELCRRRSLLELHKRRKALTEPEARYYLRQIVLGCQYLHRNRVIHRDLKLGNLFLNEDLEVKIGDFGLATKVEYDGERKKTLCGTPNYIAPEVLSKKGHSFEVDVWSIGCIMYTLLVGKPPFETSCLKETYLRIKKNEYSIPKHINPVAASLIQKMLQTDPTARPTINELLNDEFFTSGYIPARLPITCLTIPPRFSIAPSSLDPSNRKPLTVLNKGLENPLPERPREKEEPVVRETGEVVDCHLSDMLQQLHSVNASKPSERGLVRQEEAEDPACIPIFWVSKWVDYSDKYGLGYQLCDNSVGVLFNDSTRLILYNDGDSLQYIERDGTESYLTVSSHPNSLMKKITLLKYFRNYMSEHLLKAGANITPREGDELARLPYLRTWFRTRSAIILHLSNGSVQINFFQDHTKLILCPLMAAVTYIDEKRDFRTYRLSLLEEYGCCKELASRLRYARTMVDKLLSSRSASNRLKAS
Numbers without * were called inactive; ? = inconclusive; / = not tested or not shown; [ ] = another dose, or the depositor's remark. An excerpt weighted towards active compounds, which were near 12% of everything screened. Unless noted, the call rests on the fitted dose curve; in most records, active means well fitted curve in the direction sought with a large enough effect; inconclusive means small, poorly fitted or top-dose-only effect, or another doubt; inactive means no such curve, though single readings can be large; an effect the other way counts as inactive or inconclusive.

SMILES | BAZ2B block | HP1b binding inh | JMJD2A Tudor | PI5P4K alpha inh | G9a inh | PLK1 PBD block
O=C(C[C@@H]1CC[C@H](NC(=O)c2ccc3c(c2)OCO3)[C@@H](CO)O1)NCc1ccc(F)cc1 | / | / | / | 5 | / | -6%
COC(=O)C1=C(CN2CCCc3ccccc32)NC(=O)NC1c1ccc(F)cc1 (stereo unspecified) | ? | 11% | ? | / | 20µM* | -19%
CCN(CC)S(=O)(=O)c1cccc(C(=O)OCC(=O)N2CC(=O)Nc3ccccc32)c1 | -19% | 1% | -21% | / | 20µM* | -10%
Cn1c(O)c(C2=c3ccccc3=NC2=O)sc1=Nc1ccc(Cl)cc1 | 4% | 11% | -10% | -20 | 21%[59 µM] | -3%
COCCn1c(-c2ccc(OC)cc2)cnc1SCC(=O)Nc1ccc(OC)cc1OC | 45µM* | -9% | -11%[57.1 µM] | -8 | ? | ?
CN(C)CCNCc1ccc(OC2CCCC2)cc1 | -29% | 29% | -11% | / | 79µM* | -2%
Nc1n[nH]c(N)c1N=Nc1ccc2c(c1)OCO2 | 40µM* | -5% | ? | -16 | 9%[59 µM] | -6%
CC1CC(C)CN(C(=O)Cn2ncc3c([nH]c4ccccc43)c2=O)C1 (stereo unspecified) | -6%[57.1 µM] | -5% | 25µM* | -8 | 16% | 24µM*
CCCCN(C)CCCNC(=O)CN1C(=O)COc2ccc(S(=O)(=O)N3CCC(C)CC3)cc21 | 3% | 40% | 3% | / | -7%[59 µM] | /
CCCSc1nnc(-c2cnn(-c3ccccc3)c2-n2cccc2)n1C | -32% | 13% | 0% | -1 | 13µM* | -1%
CCc1c(C)sc(NC(=O)c2cc(-c3ccc(O)cc3)on2)c1C#N | 8% | 14% | -6% | -30 | 45µM* | 19µM*
c1ccc(-c2n[nH]c(-c3ccccn3)n2)cc1 | 8.9µM* | 37% | ? | -1 | ? | 1%
CCOC(=O)c1c(C)oc2cc(Cl)c(O)c(CN(C)C)c12 | -17% | -20% | ? | 2 | 11%[59 µM] | -9%
COc1ccc2c(c1)CCc1cn[nH]c1-2 | -18% | 7% | ? | 1 | -7% | 27µM*
O=C(Nc1nccs1)c1ccc2ccccc2c1 | ? | 39% | -22% | 0 | / | 6%
CC(=O)c1c(C(=O)O)[nH]c(C(=O)O)c1C | ? | 5% | -18%[11.4 µM] | 7 | 16µM* | -18%
O=C(Oc1ccc(Cl)c2cccnc12)c1ccco1 | 50µM* | 42% | -18% | 2 | ? | -1%
CCn1c(SCC(=O)Nc2cc(NC(C)=O)ccc2OC)nnc1-c1ccccn1 | ? | 19% | 50µM* | / | -8%[59 µM] | 1%
O=C(O)CC1c2ccccc2CCN1S(=O)(=O)c1ccccc1 (stereo unspecified) | / | 22% | 4% | -2 | / | -2%
CCN1CCN(Cc2c(O)ccc3oc(C)c(C(=O)Nc4cccc(C(F)(F)F)c4)c23)CC1 | -19% | 31% | -31% | / | -2%[59 µM] | /
CCCc1ccc(OCC(O)CN2CCN(c3ccccn3)CC2)cc1 (stereo unspecified) | ? | 5% | ? | 5 | 50µM* | -13%
N#Cc1c(NC(=O)CSc2nc(-c3ccccc3)cc(C(F)(F)F)n2)sc2c1CCC2 | -8% | 18% | -4%[57.1 µM] | 6 | -16%[59 µM] | ?
COc1ccc(C(C(=O)NC(C)(C)C)N(C(=O)CNC(=O)c2cccs2)c2cccnc2)cc1OC (stereo unspecified) | 1% | 23% | -2% | 1 | 15%[59 µM] | -20%
O=c1ccc(N=Nc2ccccc2)ccc1O | 11µM* | ? | 50µM* | 0 | 45µM* | -20%
CC(C)(C)C(=O)c1cn(CC(=O)NCc2ccc3c(c2)OCO3)c2ccccc12 | -25% | 59% | -9%[11.4 µM] | 0 | 8% | -12%
SMILES | BAZ2B block | HP1b binding inh | JMJD2A Tudor | PI5P4K alpha inh | G9a inh | PLK1 PBD block
Cc1nn(Cc2ccc(Cl)c(Cl)c2)c(C)c1NC(=O)c1cc(-c2ccc3c(c2)OCO3)on1 | 50µM* | 4% | -18% | / | 56µM* | 1%
Cc1ccc2[nH]c3c(=O)n(CC(=O)Nc4ccc(Br)cc4C)ncc3c2c1 | 7%[57.1 µM] | 2% | -18% | / | -3%[59 µM] | /
CCN1C(=O)[C@@H]2C(C(=O)c3cnccn3)=NN[C@@H]2C1=O | -14% | -2% | 45µM* | 3 | / | -23%
Cc1ccc(C(=O)OCC(=O)Nc2ccc3[nH]c(=O)[nH]c3c2)o1 | 7% | 31% | -16% | 0 | -39% | -7%
O=C(COC(=O)C1c2ccccc2Oc2ccccc21)NC1CCS(=O)(=O)C1 (stereo unspecified) | -7% | 0% | -82%[57.1 µM] | -14 | -13%[0.0925 µM] | 12µM*
COCCNC(=O)c1ccccc1NC(=O)c1ccccc1SC | -13% | 17% | -6% | -16 | 4.5µM* | -4%
CCCCCNC(=O)c1cn(CC)c2cc(N3CCN(C)CC3)c(F)cc2c1=O | -2% | -3% | -10% | 3 | 43%[0.501 µM] | -1%
CCOc1c(Br)cc(/C=C2/SC(=O)N(CC(=O)N3CCCC3)C2=O)cc1OC | 6% | 39% | 2%[57.1 µM] | -2 | 7%[59 µM] | -12%
CCCCCC#CCC#CCC#CCC#CCCCC(=O)O | 4µM* | / | / | / | 10µM* | /
CCC1CCc2c(sc(NC(=O)c3ccco3)c2C(N)=O)C1 (stereo unspecified) | 2% | 71% | ? | -17 | 13%[59 µM] | -21%
COc1cccc(NC(=O)CCN2C(=O)C3CC=CCC3C2=O)c1 (stereo unspecified) | -11% | 19% | -2% | 7 | 6% | -17%
O=C(CCNC(=O)Cn1cnc2ccccc2c1=O)NCC1CCCO1 (stereo unspecified) | 4% | 39% | -5% | 1 | 7% | -12%
O=C1CN(C(=O)COC(=O)c2ccc(N3CCCCCC3)c([N+](=O)[O-])c2)c2ccccc2N1 | ? | ? | ? | -5 | 40µM* | -9%
O=C(NN1C(=O)/C(=C\c2cccnc2)SC1=S)c1ccco1 | / | 9% | 0%[57.1 µM] | -10 | ? | -17%
NNc1nc2sc3c(c2c(=O)n1C1CCCCC1)CCN(Cc1ccccc1)C3 | -35% | 23% | 6% | 8 | 50µM* | 3%
COC(=O)c1cc(OC)c(OC)cc1NC(=S)Nc1cccc(C(C)=O)c1 | 5% | 5% | 22µM* | 7 | 10µM* | -20%
CCc1ccc(NC(=O)[C@H](C)NC(=O)C2CCN(C(=O)[C@@H](N)CC(C)C)CC2)cc1 | -9% | 25% | -6% | -9 | ? | -10%
CC(=O)c1sc(-c2ccc(Cl)cc2)nc1C | -6% | 66% | 11% | 1 | 2% | 7%
CC(C)Cn1c(-c2ccco2)nc2c(c(=O)c3ccccc3n2C)c1=O | -34% | / | / | / | ? | /
CCOc1ccccc1NC(=O)C1CCCN1S(=O)(=O)c1ccc2nc(-c3ccccc3)[nH]c2c1 (stereo unspecified) | ? | 14% | -36% | / | -12%[59 µM] | /
Cc1cc(S(=O)(=O)N2CCCOC2CNC(=O)C(=O)NCCCN2CCOCC2)ccc1F (stereo unspecified) | -3% | 36% | -6% | 7 | / | 2%
Cc1ccc(NC(=S)N/N=C/c2c(C)[nH]c3ccccc23)cc1 | 45µM* | ? | 45µM* | 4 | 50µM* | 0%
O=C(CCCCl)NC(=S)Nc1ccc(CN2CCOCC2)cc1 | -19% | 37% | 4% | 0 | 50µM* | -8%
CCOC(=O)N1CCc2c(sc(NCc3cc(OC)ccc3OC)c2C(=O)Nc2cc(OC)ccc2OC)C1 | 32µM* | -7% | ? | / | 7.1µM* | /
COc1ccc(-c2nc(CSCC(=O)N3CCc4ccccc4C3)c(C)o2)cc1OC | -6% | 11% | ? | 0 | 35µM* | ?
O=C(NCCc1ccc(F)cc1)C(=O)NCC(c1ccc2c(c1)OCO2)N1CCOCC1 (stereo unspecified) | -18% | 3%[57 µM] | -5% | / | -18%[59 µM] | /

From PubChem BioAssay
